# PubChem BioAssay AID777 (Sanford-Burnham Center for Chemical Genomics, 2007)
# Screen size: about 96,000 compounds; about 19,000 (20%) were called active. Only a sample is shown. Unmarked numbers belong to inactive results.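 The calls were made as follows: active = blocking of liver enzyme CYP2C9 beyond about 50% at 5 µM (limit read from the data); inactive = the rest.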
# Molecular target: Cytochrome P450 2C9 (Homo sapiens) (UniProt P11712)
# Assay: blockers of cytochrome P450 2C9 activity – biochemical, luminescence, ADME assay, primary screen (AID 777)
# Settings: CYP2C9 Supersomes, luciferin-H conversion, at 5 µM, active compounds read high
# Chain of Cytochrome P450 2C9 (Homo sapiens) (P11712 whole entry, looked up): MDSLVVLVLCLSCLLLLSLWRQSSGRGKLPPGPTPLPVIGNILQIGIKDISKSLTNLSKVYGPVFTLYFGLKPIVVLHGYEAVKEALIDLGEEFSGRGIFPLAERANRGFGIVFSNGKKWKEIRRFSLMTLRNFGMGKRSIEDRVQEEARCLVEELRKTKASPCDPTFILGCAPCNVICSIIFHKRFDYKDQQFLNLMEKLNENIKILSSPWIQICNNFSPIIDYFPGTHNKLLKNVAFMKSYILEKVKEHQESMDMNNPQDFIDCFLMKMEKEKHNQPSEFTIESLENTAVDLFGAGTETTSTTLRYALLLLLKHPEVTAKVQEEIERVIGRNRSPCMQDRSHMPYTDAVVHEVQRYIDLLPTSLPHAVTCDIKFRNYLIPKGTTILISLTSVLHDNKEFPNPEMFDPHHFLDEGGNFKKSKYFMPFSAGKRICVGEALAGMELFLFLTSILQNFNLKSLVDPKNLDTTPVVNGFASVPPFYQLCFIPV
row,Compound,inhibition
1,CCn1c(SCC(=O)c2ccc3ccccc3c2)nnc1-c1cccs1,3.9%
2,OC(COc1ccc2c(c1)CCC2)CN1CCN(c2cccc(Cl)c2)CC1 (stereo not given),-14.4%
3,CCCNC(=O)NCc1ccc(N2CCCC2=O)cc1,17.2%
4,O=C(CCN1C(=O)c2ccccc2C1=O)NCCN1CCOCC1,-18.8%
5,COc1ccccc1NC(=S)NC(=O)C(C)C,12.2%
6,CCCc1nc2ccccc2c(=O)n1/N=C/c1ccc(O)c(O)c1,85.3% (active)
7,O=C(Nc1ccccc1C(=O)N1CCOCC1)C1CCC(=O)N1C1CCCC1 (stereo not given),-9.2%
8,Cn1c(NN)nc2sc3c(c2c1=O)CCC3,68.1% (active)
9,C/C(CC(O)(/C=N/O)c1ccccc1)=N\O (stereo not given),-33%
10,CC(=O)c1cnc(SCCN2C(=O)c3ccccc3C2=O)nc1C,13.5%
11,O=C(COc1ccc(Cl)cc1)N1CCN(c2cccc(C(F)(F)F)c2)CC1,13.6%
12,CC1=Nn2c(nnc2-c2ccccc2)SC1,-4.9%
13,COc1ccc(-c2nc3ccccc3n2CCC(C)C)cc1OC,59.6% (active)
14,C/C(=N/NC(=O)c1ccc(NC(=O)c2ccc(F)cc2)cc1)c1ccccc1,3.1%
15,N=c1n(Cc2ccc(Cl)cc2)c2ccccc2n1CC(O)c1ccco1 (stereo not given),23.2%
16,COc1ccc(/C(O)=C2/C(=O)C(=O)N(c3nc(C)c(C)s3)C2c2ccco2)cc1 (stereo not given),70.5% (active)
17,CC1(N2CCOCC2)CC2(O)C(=[N+]1[O-])CCc1nonc12 (stereo not given),31.8%
18,Cc1cc(=O)oc(C)c1C(=O)N1CCCCC1,4.9%
19,CN(C)CCCn1c(N)c(C#N)c2nc(C#N)c(C#N)nc21,-11.9%
20,O=C(NCc1ccccn1)c1cnc2sccn2c1=O,-4%
21,CC1=CC(C)(C)Nc2ccc(OC(=O)CN3C(=O)C4CCCCC4C3=O)cc21 (stereo not given),10.9%
22,CC1CCc2c(c3ccccc3[nH]c2=O)O1 (stereo not given),35%
23,Cc1c(-c2ccccc2)nc(N)c(C#N)c1-c1cccs1,29.3%
24,COc1ccc(NC(=O)Nc2cccc3cccnc23)cc1,-39.1%
25,CSc1ccc(C#N)cc1NC(=O)c1ccc(Cl)cc1,6.3%

row,Compound,inhibition
1,NC(=O)COc1ccc2c3c(c(=O)oc2c1)CCCCC3,-7.4%
2,COC(=O)c1ccc2c(c1)S(=O)(=O)NC(=NCCCN1CCOCC1)S2,11.4%
3,CCC(=O)Nc1ccccc1C(=O)N1CCN(Cc2ccccc2)CC1,15.3%
4,CSc1ccc(CCNC(=O)C2CCN(c3nnc(-n4cccc4)s3)CC2)cc1,37%
5,O=S(=O)(NCC1OCCc2ccccc21)c1ccccc1 (stereo not given),3%
6,COc1cccc(-c2nnc(N(C)C(=O)c3ccno3)s2)c1,2.4%
7,c1ccc2cc(OCCN3CCCC3)ccc2c1,2.2%
8,O=C(CCc1ccc(S(=O)(=O)NC2CCCCC2)cc1)NCc1ccccc1,86.2% (active)
9,CC(C)C(C(=O)NC1CCCCC1)N(CC1CCCO1)C(=O)CNS(=O)(=O)c1ccc(F)cc1 (stereo not given),-3.2%
10,Cc1cccc(S(=O)(=O)CC(=O)Nc2nc(-c3ccccc3)cs2)c1,91.4% (active)
11,Cc1ccccc1-c1ccc(Nc2ccc(C(=O)N3CCOCC3)cc2)nn1,34.1%
12,Cc1nc2ccccc2c2oc(C(=O)NCC3CCCO3)cc12 (stereo not given),0.9%
13,O=C(COC(=O)c1ccccc1SCC(=O)NC1CCCCC1)NC1CCCCC1,12.1%
14,CCc1nc(C)ccc1OCC(=O)N(CC)CC,-6.3%
15,CS(=O)(=O)N1CCN(C(=O)Cc2ccccc2)CC1,-5.4%
16,O=C(NCC(F)(F)F)Nc1nnc(C(F)(F)F)s1,-13.1%
17,O=C(O)C1CC=CCC1C(=O)Nc1ccccc1C(=O)N1CCN(c2ccccc2)CC1 (stereo not given),6%
18,CCOC(=O)COc1cc(OCC(=O)OCC)c2c(=O)cc(-c3ccccc3)oc2c1,70.3% (active)
19,Fc1c(F)c(C(F)(F)F)c(F)c(F)c1N1CCN(c2ccc3nnc(C(F)(F)F)n3n2)CC1,5.9%
20,CC(C)(C)NC(=O)COc1ccc(CNc2ccc3[nH]c(=O)[nH]c3c2)cc1,31.4%
21,CCCc1nc(N)nc2c1C(=O)CC(C)(C)C2,-35.3%
22,CCCn1c(=NC(C)=O)c(C(=O)OCC)cc2c(=O)n3ccccc3nc21,17.1%
23,COc1ccc(NC(=O)Nc2ccc3nc(C)c(C)nc3c2)cc1,18.7%
24,Cn1c(CCN2CCCCCC2)nc2cc(NC(=O)Nc3ccccc3)ccc21,-0.2%
25,CCOC(=O)C1=C(c2ccccc2)O/C(=C(/C(=O)OC)C(F)(F)F)S1,20.8%

row,Compound,inhibition
1,COc1ccc(S(=O)(=O)N2CCN(C(=O)c3cccs3)CC2)cc1OC,-35.4%
2,Cc1cc(N2CCN(S(=O)(=O)c3ccc(C)c(C)c3)CC2)c2ccccc2n1,89.9% (active)
3,O=C(Nc1ccccc1)OCc1cn(-c2ccc(Cl)cc2)nn1,41.6%
4,O=C(NCc1ccc2c(c1)OCO2)C1CCCN(S(=O)(=O)c2cccs2)C1 (stereo not given),92.5% (active)
5,CCOc1ccccc1NC(=O)C12CC3CC(C1)CC(c1ccc(C)cc1)(C3)C2,-16%
6,O=c1/c(=C/c2ccc(CNS(=O)(=O)c3ccccc3)o2)sc2n1CCN=2,71.2% (active)
7,CCOc1ccc(CNC(=O)C2CC(=O)N(C3CCCC3)C2)cc1OC (stereo not given),7.1%
8,COc1cnc(SCc2ccc(Cl)c(Cl)c2)nc1Cl,16.5%
9,COc1ccc(/C=N/Nc2nc3ccccc3c(=O)[nH]2)cc1,9.9%
10,CC(C)C(=O)N1CCN(c2nc(-c3ccccc3)c3c(c2C#N)CC(C)(C)OC3)CC1,97.1% (active)
11,CC1CCCCC1NC(=O)C1CCCN1S(=O)(=O)c1cccc2nsnc12 (stereo not given),21.2%
12,CCOc1ccc(NC(=O)Nc2ccc(N(C)C(C)=O)cc2)cc1,-6.3%
13,COc1ccc(NC(=O)C2CCCN(S(=O)(=O)c3cccc4cccnc34)C2)cc1OC (stereo not given),-15.1%
14,CCC(c1nnnn1Cc1ccco1)N(Cc1cc2cc(OC)ccc2[nH]c1=O)C1CCCCC1 (stereo not given),58.2% (active)
15,COc1cc2cc(CN(CCN3CCCC3)C(=O)Nc3ccccc3Cl)c(=O)[nH]c2cc1OC,15%
16,CC1(C)CC(=O)C(C=NCCC2=CCCCC2)=C(O)C1,0.7%
17,Cc1ccc(C(=O)C[n+]2cc(-c3ccccc3)n3c2CCCCC3)cc1,-11.7%
18,COC(=O)c1ccc(N(CC(=O)NC2CCCC2)C(=O)CNC(=O)c2ccco2)cc1,28.7%
19,CCN(CC)CCCNC(=O)CCc1ccccc1,1.4%
20,COc1ccc(-c2[nH]nc(-c3ccccc3)c2-c2nc3ccccc3[nH]2)cc1,10%
21,CCOC(=O)N1CCN(C(=O)CNC(=O)Cc2ccc(Cl)cc2)CC1,10.1%
22,CC(NC(=O)CSc1nc2c(cc1C#N)CN(C)CC2)c1ccccc1 (stereo not given),74.5% (active)
23,CCn1c2c(c3ccc(OC)cc31)CCCC2=O,41.1%
24,Cc1nc([N+](=O)[O-])nn1C12CC3CC(CC(Br)(C3)C1)C2,18.8%
25,O=C(NCc1ccco1)c1cccn2c(=O)c3c4c(sc3nc12)CCCC4,59.8% (active)

row,Compound,inhibition
1,CN(CC(=O)NC1CCCCC1)S(=O)(=O)c1cccc2cccnc12,-46%
2,COc1ccc(C(C)=O)cc1COC(=O)Cn1cnc2ccccc2c1=O,41.4%
3,COc1cccc(-c2nn(C)c3sc(C(=O)N4CCN(c5ccccc5)CC4)cc23)c1,68.5% (active)
4,CCCCNC(=O)C(=O)c1ccccc1NC(C)=O,15.4%
5,CCOc1ccc(NC(=O)CSc2nc3c(c(=O)n2-c2ccccc2OC)SCC3)cc1,40.8%
6,COc1ccc2nc(N3CCCC(O)C3)c(C#N)cc2c1 (stereo not given),63.9% (active)
7,CCOc1ccc(C(=O)NC(C(=O)NCc2ccccn2)C(C)C)cc1 (stereo not given),6.7%
8,COc1cccc(N2CCN(C(=O)C3CCCN(S(=O)(=O)c4cnc[nH]4)C3)CC2)c1 (stereo not given),36.6%
9,O=C(Cn1cc(/C=N/NC(=O)c2cccc(C(F)(F)F)c2)c2ccccc21)Nc1ccc(F)cc1,23.8%
10,C1=C(N2CCOCC2)/C(=C/c2nc3ccccc3[nH]2)CC1,11.9%
11,CC(CO)N1CCS(=O)(=O)CC1 (stereo not given),-5.6%
12,CC1(C)CC(O)C(CCC(O)c2ccccc2)C(C)(C)N1 (stereo not given),-1.7%
13,CCCCNc1nc2c(c(=O)[nH]c(=O)n2C)n1CCOc1ccccc1,23.9%
14,CC(CN1CCCCC1)OC(=O)c1ccccc1Cl (stereo not given),9.2%
15,O=C(Nc1cc2ccccc2oc1=O)C1CCCCC1,3.6%
16,O=C(CSc1nnc(Cc2ccccc2)n1-c1ccccc1)N1CCOCC1,3.8%
17,Cc1cc(=O)oc2cc(NC(=O)C3CC(=O)N(Cc4ccccc4)C3)ccc12 (stereo not given),10.4%
18,CCC(=O)N1c2ccc(S(=O)(=O)CCC(=O)N3CCN(c4ccccc4)CC3)cc2CC1C (stereo not given),49%
19,COc1cc(N2CCCC2)c(OC)cc1/C=C(/C#N)c1cccc(Br)c1,67.5% (active)
20,O=C(CSc1nnnn1C1CCCC1)Nc1ccc2c(c1)OCCO2,62.4% (active)
21,COc1cc(OC)c(NC(=O)c2ccc(Br)o2)cc1Cl,38.8%
22,CCCCCCOc1ccc(OC(=O)c2cccnc2)cc1,10%
23,Cc1ccc(C2CC2C(=O)NN)cc1 (stereo not given),15.8%
24,CC1Oc2ccccc2N(Cc2cccnc2)C1=O (stereo not given),14%
25,CCOc1ccc(-c2nnc(-c3ccco3)o2)cc1,31.6%
